This note sets out measurements from PubChem BioAssay (Tox21).

Values joined by “and” are separate entries in the source; they are usually repeats but may differ in a detail not shown here. Equal entries are not always repeated. Inconclusive results are not listed. Active and inactive are the calls of the source. The call rests on the fitted dose curve; in most records, active means well fitted curve in the direction sought with a large enough effect in the repeat runs; inconclusive means weak or mixed curves; inactive means no such curve, though single readings can be large; an effect the other way counts as inactive or inconclusive.

The target in test [1] is Cytochrome P450 2C9 (Homo sapiens) (UniProt P11712). Nature of the test: Cytochrome P450 Family 2 Subfamily C Member 9 (CYP2C9) small molecule antagonists: luciferase reporter qHTS assay (AID 1671198). The conditions noted are these: P450-Glo CYP2C9 enzyme assay, luciferin luminescence; series mostly up to 115 µM. The gist of the method:
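Enzyme-substrate mix preincubated with compound 10 min at room temperature; reaction started with NADPH regeneration solution, 1 h 37C. Luminescent luciferin product read after 20 min detection reagent.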

Test [2] addresses Cytochrome P450 1A2 (Homo sapiens) (UniProt P05177). Kind of test: Cytochrome P450 Family 1 Subfamily A Member 2 (CYP1A2) small molecule antagonists: luciferase reporter qHTS assay (AID 1671199). The conditions noted are these: P450-Glo CYP1A2 enzyme, luciferin luminescence, 1 h; series mostly up to 115 µM. The gist of the method: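 Compounds were incubated with CYP1A2 and a luminogenic proluciferin substrate for 10 min at room temperature before the reaction was started with NADPH regeneration solution. After 1 h, detection reagent was added and light output, proportional to CYP activity, was recorded.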
(In general: A reporter such as luciferase makes a cellular process visible.)

In test [3] the target is Voltage-gated inwardly rectifying potassium channel KCNH2 (Homo sapiens) (UniProt Q12809). Kind of test: Human Ether-a-go-go-Related Gene (hERG) channel small molecule antagonists: fluorescence cell-based qHTS assay (AID 1671200). The conditions noted are these: hERG-U2OS cells, FluxOR thallium flux fluorescence; series mostly up to 76.8 µM. The method, boiled down:
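First, 1000 cells per well are seeded and cultured overnight at 37 C. Next, FluxOR II dye is loaded for 1 h at room temperature, protected from light. After 10 more minutes, stimulus is added and fluorescence is read.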
In general terms: hERG is a cardiac potassium channel; its block is linked to QT prolongation.

Test [4] concerns the target Cytochrome P450 3A4 (Homo sapiens) (UniProt P08684). Nature of the test: Cytochrome P450 Family 3 Subfamily A Member 4 (CYP3A4) small molecule antagonists: luciferase reporter qHTS assay (AID 1671201). The conditions noted are these: P450-Glo CYP3A4 enzyme, luciferin luminescence, 1 h; series mostly up to 115 µM. The method, boiled down:
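Enzyme and proluciferin substrate are mixed with test chemicals for 10 min, then NADPH regeneration system drives turnover for 1 h at room temperature. A detection reagent halts the reaction; luminescence after 20 min gives relative activity.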
Further: nearly all actives have a fitted effect of over 50% in size.
Potency means the concentration at half of the fitted maximal effect.

Chain of Cytochrome P450 3A4 (Homo sapiens) (P08684 whole entry, looked up): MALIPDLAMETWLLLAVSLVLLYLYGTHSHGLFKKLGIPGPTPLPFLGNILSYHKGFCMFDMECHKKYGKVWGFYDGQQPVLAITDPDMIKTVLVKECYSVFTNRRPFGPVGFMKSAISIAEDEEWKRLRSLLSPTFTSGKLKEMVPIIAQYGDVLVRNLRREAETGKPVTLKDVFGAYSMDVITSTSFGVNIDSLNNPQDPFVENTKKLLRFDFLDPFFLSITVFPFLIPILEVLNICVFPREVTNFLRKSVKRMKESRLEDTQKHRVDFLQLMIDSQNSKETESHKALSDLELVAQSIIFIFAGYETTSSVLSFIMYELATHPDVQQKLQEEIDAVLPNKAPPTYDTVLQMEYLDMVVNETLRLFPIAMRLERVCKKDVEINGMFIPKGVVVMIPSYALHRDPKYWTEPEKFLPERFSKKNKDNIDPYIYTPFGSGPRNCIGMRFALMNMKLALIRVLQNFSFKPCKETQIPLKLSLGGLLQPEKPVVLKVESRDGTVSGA
Chain of Cytochrome P450 1A2 (Homo sapiens) (P05177 whole entry, looked up): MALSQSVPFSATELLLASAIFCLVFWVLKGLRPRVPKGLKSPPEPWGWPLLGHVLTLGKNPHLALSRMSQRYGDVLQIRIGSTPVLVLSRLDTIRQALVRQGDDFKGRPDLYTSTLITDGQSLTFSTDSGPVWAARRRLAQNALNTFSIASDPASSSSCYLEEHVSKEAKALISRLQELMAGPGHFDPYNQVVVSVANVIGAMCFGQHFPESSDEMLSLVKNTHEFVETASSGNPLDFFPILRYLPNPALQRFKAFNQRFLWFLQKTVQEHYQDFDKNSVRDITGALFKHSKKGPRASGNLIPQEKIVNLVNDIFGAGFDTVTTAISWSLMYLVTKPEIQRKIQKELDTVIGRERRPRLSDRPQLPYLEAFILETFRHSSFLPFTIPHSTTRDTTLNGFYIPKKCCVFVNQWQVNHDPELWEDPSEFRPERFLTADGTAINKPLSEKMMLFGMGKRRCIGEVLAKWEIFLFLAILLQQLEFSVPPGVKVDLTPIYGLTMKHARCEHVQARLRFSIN
Chain of Cytochrome P450 2C9 (Homo sapiens) (P11712 whole entry, looked up): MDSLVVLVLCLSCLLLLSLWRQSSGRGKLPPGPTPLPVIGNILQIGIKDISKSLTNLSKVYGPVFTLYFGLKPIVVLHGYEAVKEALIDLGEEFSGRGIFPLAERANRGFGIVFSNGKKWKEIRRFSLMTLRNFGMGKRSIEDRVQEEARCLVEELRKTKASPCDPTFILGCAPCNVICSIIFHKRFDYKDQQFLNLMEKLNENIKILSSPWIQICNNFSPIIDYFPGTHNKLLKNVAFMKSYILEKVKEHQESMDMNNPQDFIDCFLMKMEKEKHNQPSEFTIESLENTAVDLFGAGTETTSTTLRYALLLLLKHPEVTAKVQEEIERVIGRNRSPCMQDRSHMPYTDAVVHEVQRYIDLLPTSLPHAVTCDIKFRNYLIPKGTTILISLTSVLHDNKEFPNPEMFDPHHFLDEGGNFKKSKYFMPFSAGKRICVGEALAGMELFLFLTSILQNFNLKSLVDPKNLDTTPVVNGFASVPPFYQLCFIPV
Chain of Voltage-gated inwardly rectifying potassium channel KCNH2 (Homo sapiens) (Q12809 whole entry, looked up): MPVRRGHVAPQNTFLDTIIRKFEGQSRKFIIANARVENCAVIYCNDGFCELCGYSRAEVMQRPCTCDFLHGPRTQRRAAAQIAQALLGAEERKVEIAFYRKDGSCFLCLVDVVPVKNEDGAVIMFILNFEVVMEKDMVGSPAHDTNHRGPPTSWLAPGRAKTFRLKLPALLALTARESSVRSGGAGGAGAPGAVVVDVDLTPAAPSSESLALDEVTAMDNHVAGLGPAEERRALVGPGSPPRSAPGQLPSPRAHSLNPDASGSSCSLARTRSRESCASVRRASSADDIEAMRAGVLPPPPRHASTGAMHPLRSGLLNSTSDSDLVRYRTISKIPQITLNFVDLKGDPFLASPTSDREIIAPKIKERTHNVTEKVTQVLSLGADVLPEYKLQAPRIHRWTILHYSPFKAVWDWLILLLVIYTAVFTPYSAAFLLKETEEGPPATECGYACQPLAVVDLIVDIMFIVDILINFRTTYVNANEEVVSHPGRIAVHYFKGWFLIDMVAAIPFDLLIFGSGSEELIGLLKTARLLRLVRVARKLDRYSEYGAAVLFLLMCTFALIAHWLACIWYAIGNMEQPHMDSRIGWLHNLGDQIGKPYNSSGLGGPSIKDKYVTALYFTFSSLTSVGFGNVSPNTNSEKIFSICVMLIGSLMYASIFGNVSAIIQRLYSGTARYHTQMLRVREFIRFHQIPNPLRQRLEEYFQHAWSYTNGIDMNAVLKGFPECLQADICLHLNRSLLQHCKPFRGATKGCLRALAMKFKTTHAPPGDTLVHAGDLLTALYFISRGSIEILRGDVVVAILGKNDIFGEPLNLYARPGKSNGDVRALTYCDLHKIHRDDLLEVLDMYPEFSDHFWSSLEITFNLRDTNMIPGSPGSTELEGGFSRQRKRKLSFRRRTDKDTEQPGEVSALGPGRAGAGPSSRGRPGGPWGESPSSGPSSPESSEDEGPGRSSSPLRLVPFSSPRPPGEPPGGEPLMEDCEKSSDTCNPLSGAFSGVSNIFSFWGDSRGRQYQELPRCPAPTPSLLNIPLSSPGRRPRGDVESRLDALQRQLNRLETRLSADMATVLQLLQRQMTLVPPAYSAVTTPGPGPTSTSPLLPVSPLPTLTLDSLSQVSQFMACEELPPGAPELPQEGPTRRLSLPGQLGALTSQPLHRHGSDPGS

Take `O=c1[nH]c2ccccc2n1CCCN1CCN(C(c2ccccc2)c2ccccc2)CC1`: the Potency was 17.4 µM (active) in test [1] and 0.379 µM (active) in test [3]. Further, in test [2], the Potency entry is “inactive”.
Take `C=Cc1cccc(C)c1`: the Potency entry in test [1], in test [2], in test [3] and in test [4] was “inactive” in each case.
Regarding `CN(C)C(=O)COC(=O)Cc1ccc(OC(=O)c2ccc(N=C(N)N)cc2)cc1`, the Potency result in test [1], in test [2], in test [3] and in test [4] was “inactive” each time.
For `O=C(O)[C@H](O)[C@@H](O)[C@H](O[C@@H]1O[C@H](CO)[C@H](O)[C@H](O)[C@H]1O)[C@H](O)CO`, the Potency result in test [1], in test [2], in test [3] and in test [4] was “inactive” in each case.
On to `O=C(O)Cc1ccc2c(c1)C(=O)c1ccccc1CO2`, for which the Potency entry in test [1], in test [2], in test [3] and in test [4] was “inactive” each time.
Regarding `C#C[C@]1(OC(C)=O)CC[C@H]2[C@@H]3CCC4=C[C@@H](OC(C)=O)CC[C@@H]4[C@H]3CC[C@@]21C`, the Potency in test [1] was 12.3 µM (active). In addition, the Potency result in test [2], in test [3] and in test [4] was “inactive” throughout.
With `Cc1cc(C(C#N)c2ccc(Cl)cc2)c(Cl)cc1NC(=O)c1cc(I)cc(I)c1O` (stereo unspecified), in test [1], the Potency was 17.4 µM (active). Further, the Potency result in test [2], in test [3] and in test [4] was “inactive” each time.
Regarding `Cc1c2ccccc2c(C)c2c1ccc1ccccc12`, the Potency in test [1] is 22.2 µM (active) and 25.2 µM (active); in test [2], 626 nM (active) and 1.78 µM (active); in test [4], 22.2 µM (active) and 20 µM (active). In addition, the Potency result in test [3] is “inactive”.
As for `Cc1cc(-n2nc3ccc(Cl)cc3n2)c(O)c(C(C)(C)C)c1`, the Potency entry in test [1], in test [2], in test [3] and in test [4] was “inactive” each time.
Turning to `CCC(=O)OC(=O)CC`, the Potency entry in test [1], in test [2], in test [3] and in test [4] was “inactive” throughout.
On to `Cc1cc(-c2ccc(N=Nc3cc(S(=O)(=O)O)c4ccccc4c3N)c(C)c2)ccc1N=Nc1cc(S(=O)(=O)O)c2ccccc2c1N`, for which the Potency entry in test [1], in test [2] and in test [4] was “inactive” throughout. Also, in test [3], the Potency was 19.6 µM (active).
Consider `O=[N+]([O-])c1cccc(C(F)(F)F)c1`, for which the Potency result in test [1], in test [2], in test [3] and in test [4] was “inactive” throughout.
With `O=S(=O)(O)c1ccc(N=Nc2c(O)ccc3ccccc23)cc1`, the Potency in test [1] was 31.7 µM (active); in test [2] it was 31.7 µM (active); in test [4], 35.6 µM (active). The Potency result in test [3] was “inactive”.
On to `COc1cc(/C=C/c2ccccc2)oc(=O)c1`, for which the Potency was 32.8 µM (active) in test [1], 2.93 µM (active) in test [2] and 26.1 µM (active) in test [4]. In addition, the Potency entry in test [3] is “inactive”.
For `c1ccc(SSc2ccccc2)cc1` the same measures were 31.9 µM (active), 3.19 µM (active), “inactive” and “inactive”.
`COC(=O)Nc1nc2ccc(C(=O)c3ccccc3)cc2[nH]1`: the Potency result in test [1], in test [3] and in test [4] was “inactive” each time. Further, the Potency in test [2] was 12.9 µM (active).
With `CC[N+](CC)(CC)CCOc1ccc(/C=C/c2ccccc2)cc1`, the Potency entry in test [1], in test [2] and in test [4] was “inactive” in each case. The Potency in test [3] was 8.49 µM (active).
As for `CCc1cccc(CC)c1NC(=O)CN(CC(=O)O)CC(=O)O`, the Potency result in test [1], in test [2], in test [3] and in test [4] was “inactive” throughout.
As to `Cc1nc(-c2ccc(Cl)cc2)oc1COC(C)(C)C(=O)O`, the Potency result in test [1], in test [2], in test [3] and in test [4] was “inactive” in each case.
As to `C=C(CC)C(=O)c1ccc(OCC(=O)O)c(Cl)c1Cl`, the Potency in test [1] was 8.88 µM (active) and 5.49 µM (active). In addition, the Potency result in test [2], in test [3] and in test [4] was “inactive” each time.
For `Oc1ccccc1O`, the Potency result in test [1], in test [2], in test [3] and in test [4] was “inactive” each time.
As to `OC[C@H]1O[C@H](O[C@H]2O[C@H](CO)[C@@H](O)[C@H](O)[C@H]2O)[C@H](O)[C@@H](O)[C@@H]1O`, the Potency result in test [1], in test [3] and in test [4] was “inactive” throughout. Moreover, the Potency in test [2] is 63.7 µM (active).
For the molecule `O=c1oc2cc(O)ccc2c2oc3cc(O)ccc3c12`, the Potency in test [1] is 68.1 µM (active); in test [2], 8.57 µM (active); in test [4], 19.2 µM (active). The Potency result in test [3] is “inactive”.
Regarding `COc1ccc(-c2coc3cc(O)ccc3c2=O)cc1`, the results for the Potency in test [1] and in test [2] were 0.252 µM (active) and 12.6 µM (active), respectively. Besides, the Potency result in test [3] and in test [4] was “inactive” in each case.
As to `CC(CCc1ccccc1)NCC(O)c1ccc(O)c(C(N)=O)c1` (stereo unspecified), the Potency result in test [1], in test [2] and in test [4] was “inactive” in each case. Further, in test [3], the Potency is 19.5 µM (active).
As for `CCc1ccc(Br)cc1`, the Potency result in test [1], in test [2], in test [3] and in test [4] was “inactive” in each case.
As for `COC(=O)c1ccccc1OC`, the Potency result in test [1], in test [3] and in test [4] was “inactive” each time. Further, in test [2], the Potency is 25.2 µM (active).
For the molecule `c1cnccn1`, the Potency result in test [1], in test [3] and in test [4] was “inactive” each time. In test [2], the Potency is 36.8 µM (active).
On to `O=c1[nH]c(=O)n([C@H]2C[C@H](O)[C@@H](CO)O2)cc1F`, for which the Potency result in test [1], in test [2], in test [3] and in test [4] was “inactive” each time.
For the molecule `Cc1cc(C)c(/C=C2\C(=O)Nc3ccccc32)[nH]1`, the Potency was 11 µM (active) in test [1] and 1.44 µM (active) in test [2]. The Potency result in test [3] and in test [4] was “inactive” each time.
As to `Nc1cc(Cl)c(O)c(Cl)c1`, the Potency was 28.3 µM (active) in test [1], 39.9 µM (active) in test [2] and 8.94 µM (active) in test [4]. Further, the Potency result in test [3] is “inactive”.
As to `OC/C=C/CO`, the Potency entry in test [1], in test [2], in test [3] and in test [4] was “inactive” throughout.
On to `CCCCCCOC(=O)C(C)CC` (stereo unspecified), for which the Potency result in test [1], in test [2], in test [3] and in test [4] was “inactive” throughout.
